Activity calls are given as the source filed them. Calls come from the whole dose curve; as a rule, active = well fitted curve in the direction sought with a large enough effect; inconclusive = small, poorly fitted or top-dose-only effect, or another doubt; inactive = no such curve, though single readings can be large or run the other way. Residues, ends and D or L forms follow the SMILES beside them. *: point of attachment. Cbz = O=C(OCc1ccccc1)*
test: qHTS for compounds that reverse cellular toxicity of Amyloid beta (A-beta) peptide in yeast: LOPAC Validation Assay (AID 720559); conditions: yeast expressing A-beta; series mostly up to 46.1 µM
From the text: The A-beta peptide is produced by the processing of the amyloid precursor protein (APP) by two proteases, beta and gamma secretases. […] A-beta42 is regarded as the most amyloidogenic form due to its hydrophobicity; however, precisely how A-beta42 induces neurotoxicity is unclear. To understand further this biology and its potential therapeutic implications for human neurodegenerative disease, a quantitative high-throughput screen for compounds that reverse the cellular toxicity of the A-beta peptide was developed.
A yeast based screen was used because it recapitulates the salient feature of protein mis-folding disorder accurately. This cell-based phenotypic screen provides a significant, unbiased advantage by letting the compounds and models inform us which proteins or pathways are most relevant. The ideal chemical candidates would therefore have activity in both our primary yeast and secondary neuronal toxicity assays, as well as in mouse models. They will be valuable tools for dissecting diverse protein homeostasis pathologies and could potentially become the focus for future pre-clinical development. For this […] assay, inhibition of A-beta rescues the toxic effect in the yeast cell, resulting in increase of signals.
NIH Chemical Genomics Center [NCGC]
NIH Molecular Libraries Probe Centers Network [MLPCN]
Assay Submitter (PI): Susan Lindquist, Whitehead Institute, Massachusetts Institute of Technology
[1] Vassar R,et al (1999). Beta-secretase cleavage of Alzheimer's amyloid precursor protein by the transmembrane aspartic protease BACE. Science. 286: 735-741.
[2] Yan R, et al (1999). Membrane-anchored aspartyl protease with Alzheimer's disease beta-secretase activity. Nature.
Two and a half microliter / well of yeast growth medium were dispensed in a 1536 assay plate. Compounds were pinned using the Kalypsys robotic system followed by addition of 2.5 uL / well yeast solution. The assay plates were incubated at 30 C. After 48 hr, the absorbance signal at 600 nm was obtained using the PerkinElmer ViewLux plate reader to assess yeast growth. The data was normalized to the positive control of an equimolar mixture of ferric chloride (FeCl3) and clioquinol and to the negative control DMSO.

Row | Compound | outcome
1 | CO/N=C(\C(=O)N[C@@H]1C(=O)N2C(C(=O)O)=C(CSc3nc(=O)c(O)nn3C)CSC12)c1csc(N)n1 (stereo not given in full) | inactive
2 | CCCn1c(=O)c2c(ncn2C)n(CCC)c1=O | inactive
3 | NC1C=CC=C(C(=O)O)C1 (stereo not given) | inactive
4 | OCC1NCC(O)C(O)C1O (stereo not given) | inactive
5 | N=C(N)c1ccc(N)cc1 | inactive
6 | O=C(O)Cc1ccc(O)c(O)c1 | inactive
7 | CCCCOc1cc(CC2CNC(=O)N2)ccc1OC (stereo not given) | inactive
8 | NCC(O)C1CCCCCCC1 (stereo not given) | inactive
9 | COc1cc(CC(=O)O)ccc1O | inactive
10 | CCCCCC(O)CCCC(=O)O (stereo not given) | inactive
11 | Oc1cc(O)c2c(c1)O[C@H](c1ccc(O)c(O)c1)[C@@H](O)C2 | inactive
12 | CSc1nc(N)c2ncn([C@@H]3O[C@H](COP(=O)(O)OP(=O)(O)O)C(O)[C@H]3O)c2n1 (stereo not given in full) | inactive
13 | NOCC(=O)O | inactive
14 | N#CC(=C(\N)Sc1ccccc1N)/C(C#N)=C(/N)Sc1ccccc1N | inactive
15 | N[C@H](C(=O)O)[C@H](O)C(=O)O | inactive
16 | CC(=O)N[C@@H](Cc1c[nH]c2ccccc12)C(=O)OCc1cc(C(F)(F)F)cc(C(F)(F)F)c1 | inactive
17 | Nn1nnc2ccccc21 | inactive
18 | O=C(O)c1cccnc1C(=O)O | inactive
19 | CC(=O)/C(C)=N/O | inactive
20 | CCCOC(=O)c1c(-c2ccccc2)nc(CC)c(C(=O)SCC)c1CCC | inactive

Row | Compound | outcome
21 | CC1=C(C(=O)O)N2C(=O)[C@@H](NC(=O)C(N)C3=CCC=CC3)[C@H]2SC1 (stereo not given in full) | inactive
22 | O=c1[nH]c2cc(Cl)ccc2c(O)c1-c1ccc(Oc2ccccc2)cc1 | inactive
23 | C[C@](Cc1ccc(O)c(O)c1)(NN)C(=O)O | inactive
24 | O=c1onc2cnc3ccccc3n12 | inactive
25 | CC(C)(C)c1cc(/C=C(\C#N)C(N)=S)cc(C(C)(C)C)c1O | inactive
26 | CC1CCN=C(N)S1 (stereo not given) | inactive
27 | Oc1ccc(/C=C/c2ccc(/C=C/c3ccc(O)cc3)c(Br)c2)cc1 | inactive
28 | Cc1nc2n(c(=O)c1CCN1CCC(c3noc4cc(F)ccc34)CC1)CCCC2O (stereo not given) | inactive
29 | CC(C)C[C@H](NC(=O)[C@H](O)[C@H](N)Cc1ccccc1)C(=O)O | inactive
30 | Clc1nccc2c1ccc1ccccc12 | inactive
31 | N[C@@H](Cc1c[nH]c2ccccc12)C(=O)O | inactive
32 | CCCn1c(=O)c(C)cn2nc(N)nc12 | inactive
33 | COc1ccc(-c2ccc(N)[n+](CCCC(=O)O)n2)cc1 | inactive
34 | CC(C)[C@H](NC(=O)OCc1ccccc1)C(=O)N[C@H](C=O)Cc1ccccc1 (Cbz-Val-Phe-aldehyde) | inactive
35 | C=CCN1CCc2cc(O)c(O)cc2C(c2ccccc2)C1 (stereo not given) | inactive
36 | COC(=O)[C@H](NC(=O)c1cc(-c2ccccc2)nc2ccccc12)c1ccccc1 | inactive
37 | NCCCNCCCCNCCCN | inactive
38 | CCCCCCCCCCCCCCCCCCOC[C@H](COP(=O)([O-])OCC[N+](C)(C)C)OC | inactive
39 | CCCCC[C@H](CC(=O)NO)C(=O)N[C@H](C(=O)N1CCC[C@H]1CO)C(C)C | inactive
40 | CC(O)C(O)[C@H]1CNc2nc(N)[nH]c(=O)c2N1 (stereo not given in full) | inactive

— PubChem BioAssay (NCATS)
